{
  "source": "PubChem BioAssay AID1345082",
  "about": "(National Center for Advancing Translational Sciences (NCATS), 2018)",
  "note": "Out of some 94,000 compounds screened, about 4,000 (4.3%) were called active. Inconclusive results (about 29%) are left out. The sample as a whole holds a higher share of actives than the screen did. Unmarked numbers belong to inactive results. The call rests on the fitted dose curve; in most records, active means well fitted inhibition curve with a large enough effect; inconclusive means small, poorly fitted or top-dose-only effect; inactive means no such curve, though single readings can be large or run the other way.",
  "data": [
    {"experiment": "Cytotoxic Profiling in NIH 3T3 Cell Line of Diverse Libraries Using Quantitative High-Throughput Screening; further: nearly all actives have a fitted effect of over 55% in size; further: potency means the concentration at half of the fitted maximal effect; on activity change, negative = cytotoxicity: on the % scale 0 is the no-effect control and ±100 the full control effect", "conditions": "NIH 3T3 viability, CellTiter-Glo ATP luminescence, 48-72 h; series mostly up to 96.7 µM; activity change, negative = cytotoxicity: at the top concentration", "in_short": "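ATP-dependent luminescence (CellTiter-Glo) served as the viability signal for NIH 3T3 cells treated with compound for 48 or 72 hr at 37 °C.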", "values": [
      {"compound": "O=C(c1nc(-c2cccnc2)c2cnccn12)N1CCN(c2ncccn2)CC1", "activity change, negative = cytotoxicity": "-8.83%"},
      {"compound": "CCCNC(=O)N1CCC(Cn2c(C)cnc2-c2cccnc2)CC1", "activity change, negative = cytotoxicity": "-11.4%"},
      {"compound": "COc1ccccc1-c1cc(C(=O)N(C)C)nc2c1cnn2C", "activity change, negative = cytotoxicity": "3.84%"},
      {"compound": "O=C(Cc1cccc(Cl)c1)N1CCCN(c2ccc3nnc(C4CC4)n3n2)CC1", "activity change, negative = cytotoxicity": "-5.27%"},
      {"compound": "COc1cccc([S+](=O)([O-])N2CCC3(CC2)C(=O)NN=C3c2ccncc2)c1", "activity change, negative = cytotoxicity": "-38.1%"},
      {"compound": "COc1ccc(-c2cc(-c3cnc4[nH]ccc4c3)cn3cncc23)cn1", "Potency": "39.8 µM (active)"},
      {"compound": "CC1=C[C@@H](CNC(C)C)[C@H](C(C)C)C[C@H]1Cc1nnc(-c2ccc(C)cc2)o1", "Potency": "50.1 µM (active)"},
      {"compound": "COc1ccc(-c2cccc(C(=O)N3CCC(NC(=O)c4ccc(C(F)(F)F)cc4)CC3)c2)nn1", "activity change, negative = cytotoxicity": "-27.6%"},
      {"compound": "Cc1cccc(CN2CCc3ncc(C(=O)NCc4ccccc4)n3CC2)n1", "Potency": "89.1 µM (active)"},
      {"compound": "COc1cccc(NC(=O)Cn2c(-c3ccccc3)nc(C)cc2=O)c1", "activity change, negative = cytotoxicity": "-26.4%"},
      {"compound": "COc1ccc(-n2nc(-c3ccccc3)n(CC(=O)N(C)CC(C)C)c2=O)cc1", "Potency": "79.4 µM (active)"},
      {"compound": "O=C(NC1CCN(c2cc(-c3ccccc3)[nH]n2)CC1)c1cccs1", "activity change, negative = cytotoxicity": "-27.8%"},
      {"compound": "Cc1ccccc1N1Cc2c(NCC(C)C)ncnc2N(C)CC1=O", "activity change, negative = cytotoxicity": "-1.61%"},
      {"compound": "COCCNC(=O)[C@@H]1C[C@H](Oc2cccnc2)CN1C(=O)c1nccn1C", "activity change, negative = cytotoxicity": "-8.07%"},
      {"compound": "NCc1ccc(-c2cncnc2)cc1", "activity change, negative = cytotoxicity": "1.34% [at 174 µM]"},
      {"compound": "CCn1cnnc1CC1CCN(C(=O)C2CCN(Cc3nc(-c4cccc(C)c4)oc3C)CC2)CC1", "activity change, negative = cytotoxicity": "-19%"},
      {"compound": "O=C(C1CCCN(Cc2cccc(-c3ccc(F)cc3F)c2)C1)N1CCN(Cc2ccccc2)CC1", "note": "(stereo unspecified)", "Potency": "39.8 µM (active)"},
      {"compound": "O=C(c1ccccc1Cl)N1CCC(c2nc(-c3cccnn3)no2)CC1", "activity change, negative = cytotoxicity": "3.48%"},
      {"compound": "Cn1c(=O)n([C@H]2CCCN(C(=O)C3CC=CC3)C2)c2ncccc21", "activity change, negative = cytotoxicity": "-9.11%"},
      {"compound": "CN(C)CCN(C)C(=O)c1ccc2c(c1)NC(C)(COc1ccc3[nH]ccc3c1)CO2", "note": "(stereo unspecified)", "Potency": "79.4 µM (active)"},
      {"compound": "O=C1CCN(C(=O)c2ccc3ccccc3n2)CCCCCCN1", "activity change, negative = cytotoxicity": "-19.4%"},
      {"compound": "CCCCn1ccnc1C1CCCN(C(=O)c2ccccc2-c2ncn[nH]2)C1", "note": "(stereo unspecified)", "activity change, negative = cytotoxicity": "-4.3%"},
      {"compound": "COc1cccc(CCC(=O)N2C[C@@H](Oc3ccccc3)C[C@@H]2C(=O)N2CCOCC2)c1", "activity change, negative = cytotoxicity": "-15.4%"},
      {"compound": "O=C(NC1CCCC1)NC1CCN(c2ccc3nnc(-c4ccccc4)n3n2)CC1", "activity change, negative = cytotoxicity": "-31.4%"},
      {"compound": "O=C1Nc2ccccc2CC12CCN2Cc1cncs1", "note": "(stereo unspecified)", "activity change, negative = cytotoxicity": "-7.66% [at 138 µM]"},
      {"compound": "O=C(C1CCC1)N1CCC(C(=O)N2CCCC2c2ccco2)CC1", "note": "(stereo unspecified)", "activity change, negative = cytotoxicity": "1.21%"},
      {"compound": "COc1cccc(-c2cccc(C(=O)N3CCCC3C(=O)NCC3CC3)c2)c1", "note": "(stereo unspecified)", "activity change, negative = cytotoxicity": "-10.9%"},
      {"compound": "COc1ccccc1N1CCN(C(=O)C[C@@H]2C[C@@H](C(C)C)[C@H](CO)C=C2C)CC1", "Potency": "100 µM (active)"},
      {"compound": "COc1ccc(CN2CCc3oc(C)c(C(=O)NCCN4CCCC4)c3C2)cc1", "activity change, negative = cytotoxicity": "-16.9%"},
      {"compound": "CN(C)CCNC(=O)C[C@@H]1c2nc(NC(=O)c3ccc(C(C)(C)C)cc3)sc2C[C@@H]2[C@](C)(CO)[C@H](O)CC[C@]21C", "Potency": "25.1 µM (active)"},
      {"compound": "O=C(CN1C(=O)C(c2ccccc2)=NC12CCCC2)Nc1ccc2c(c1)OCCO2", "activity change, negative = cytotoxicity": "-12.9%"},
      {"compound": "COc1ccc(Cn2c(=O)c(C(=O)N3CCN(C(=O)Nc4ccccc4)CC3)nc3cccnc32)cc1", "activity change, negative = cytotoxicity": "-14%"},
      {"compound": "Cc1ccc(S(=O)(=O)Nc2ccc(C)n(CC(=O)NCc3cccc(F)c3)c2=O)cc1", "activity change, negative = cytotoxicity": "0.908%"},
      {"compound": "Cc1[nH]ncc1CNC(=O)C1CCN(c2cnn(CC3CC3)c(=O)c2)C1", "note": "(stereo unspecified)", "activity change, negative = cytotoxicity": "3.61%"},
      {"compound": "Cc1cc(C)cc(C(=O)NC2CCN(c3cnn(C)c(=O)c3)CC2)c1", "Potency": "39.8 µM (active)"},
      {"compound": "CN(C)c1cccc(-c2ncc3c(n2)OCCN(Cc2ccc(F)cc2F)C3=O)c1", "activity change, negative = cytotoxicity": "-22.8% [at 138 µM]"},
      {"compound": "COc1ccc(-c2noc(-c3nnn4c3COC(c3ccc(Cl)cc3)C4)n2)c(OC)c1", "note": "(stereo unspecified)", "activity change, negative = cytotoxicity": "-10%"},
      {"compound": "Cc1ccc(OCCC2CCN(C(=O)c3cnccc3C)C2)cc1", "note": "(stereo unspecified)", "outcome": "inactive"},
      {"compound": "Cc1cc2nc3n(c(=O)c2n1CC(=O)Nc1cccc(C(F)(F)F)c1)CCCC3", "activity change, negative = cytotoxicity": "-24.2%"},
      {"compound": "CCOc1ccc(C(=O)N2C[C@@H](CO)[C@H](c3ccncc3)C2)cc1", "activity change, negative = cytotoxicity": "-12.1%"},
      {"compound": "O=C(NCCn1cnc2ccccc2c1=O)C1CC(=O)N(c2n[nH]c3ccccc23)C1", "note": "(stereo unspecified)", "activity change, negative = cytotoxicity": "-4.68%"},
      {"compound": "CC(C)N(C)Cc1nnnn1CC(=O)NCc1ccc2nonc2c1", "activity change, negative = cytotoxicity": "-1.51%"},
      {"compound": "CN(C(=O)c1ccccc1)C1CCc2ccccc21", "note": "(stereo unspecified)", "activity change, negative = cytotoxicity": "-22.7% [at 138 µM]"},
      {"compound": "O=C(NC1CCc2nn(CC3CC3)c(=O)n2CC1)c1ccc(Cn2ccnc2)o1", "note": "(stereo unspecified)", "activity change, negative = cytotoxicity": "-16.1%"},
      {"compound": "O=C(N[C@H]1CCOC[C@H]1C1CCOCC1)c1scc2c1OCCO2", "activity change, negative = cytotoxicity": "-0.0014%"},
      {"compound": "O=C(Cc1ccc(F)cc1)NC1CCN(c2cc(-c3ccc(Cl)cc3)[nH]n2)CC1", "activity change, negative = cytotoxicity": "-6.32%"},
      {"compound": "Cc1noc(CC2CCOC3(CCN(C(=O)c4ccc(C#N)cc4)CC3)C2)n1", "note": "(stereo unspecified)", "activity change, negative = cytotoxicity": "-17.6%"},
      {"compound": "O=C1CC(c2ccccc2)N(C(=O)CNC(=O)C2CCC2)CCCCCN1", "note": "(stereo unspecified)", "activity change, negative = cytotoxicity": "-5.49%"},
      {"compound": "COc1ccc(-c2noc(-c3nnn4c3COC(c3ccc(F)cc3)C4)n2)cc1", "note": "(stereo unspecified)", "activity change, negative = cytotoxicity": "-4.85%"},
      {"compound": "CC(=O)N1CCC(NC[C@@H]2C=C(C)[C@H](Cc3nc4ccccc4n3C)C[C@H]2C(C)C)CC1", "activity change, negative = cytotoxicity": "-14.2%"},
      {"compound": "Cc1cccc(-c2cccc(CN3CCC(NC(=O)Cc4ccc(F)cc4)CC3)c2)c1", "Potency": "28.2 µM (active)"},
      {"compound": "O=C(O)C[C@@H]1CCN(C(=O)Nc2ccccc2)C[C@@H]1CC1=NCCc2cc(F)ccc21", "activity change, negative = cytotoxicity": "-21.7% [at 174 µM]"},
      {"compound": "COc1ccc(CNC(=O)CC[C@@H]2CNC(=O)[C@@H]3C[C@H](NC(=O)Nc4ccsc4)CN23)cc1", "activity change, negative = cytotoxicity": "-13.2%"},
      {"compound": "COc1cccc(CN2C(=O)OC3(CCN(C(=O)c4scnc4C)CC3)C2(C)c2cccnc2)c1", "note": "(stereo unspecified)", "Potency": "31.6 µM (active)"},
      {"compound": "CC(C)N1CC2(C1)C(=O)N(Cc1cccc(Cl)c1)C(=O)[C@@H]1C[C@@H](O)CN12", "activity change, negative = cytotoxicity": "-3.82% [at 174 µM]"},
      {"compound": "CC(C)N1CC2(C1)C(=O)N(CCCN1CCCC1=O)C(=O)[C@@H]1C[C@@H](O)CN12", "activity change, negative = cytotoxicity": "0.0127% [at 174 µM]"},
      {"compound": "O=C(c1cccs1)N1CCOCC2(CN(Cc3cc(F)cc(F)c3)C2)C1", "activity change, negative = cytotoxicity": "-19.7% [at 138 µM]"},
      {"compound": "COc1ccccc1C(=O)N1CCCN(c2ccc3nnc(C)n3n2)CC1", "activity change, negative = cytotoxicity": "0.238%"},
      {"compound": "Cc1oc(-c2cc(F)ccc2F)nc1CN1CCN(c2ccccc2)CC1C", "note": "(stereo unspecified)", "activity change, negative = cytotoxicity": "-9.27%"},
      {"compound": "O=C(C1CCCCC1)N1CCCC(n2cc(-c3nc(-c4ccccc4)no3)nn2)C1", "note": "(stereo unspecified)", "activity change, negative = cytotoxicity": "-29.6%"},
      {"compound": "O=C(c1cn2cc(Cl)ccc2n1)N1CCc2nc(-c3ccccc3)[nH]c2C1", "activity change, negative = cytotoxicity": "-40.3%"}
    ]}
  ]
}
